Reference: PubChem BioAssay (NCATS)
Inconclusive results are not listed. Calls of active or inactive are those of the source. Calls come from the whole dose curve; as a rule, active = well fitted cell-killing curve with a large enough effect; inconclusive = small, poorly fitted or top-dose-only effect; inactive = flat fitted curve, though single readings scatter.

Experiment: Cell Viability - SH-SY5Y (AID 544); note: nearly all actives have a fitted effect of over 55% in size;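 for viability change, negative = cytotoxic: 0% = DMSO alone and -100% = 100 µM tamoxifen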
Conditions: SH-SY5Y neuroblastoma cell viability; series mostly up to 92.2 µM; viability change, negative = cytotoxic: at the top concentration
Excerpt: NIH Chemical Genomics Center [NCGC]
NIH Molecular Libraries Screening Centers Network [MLSCN]
National Institutes of Environmental Health Sciences [NIEHS]
National Toxicology Program [NTP]
We have developed a 1536-well cell-based assay for quantitative high throughput screening (qHTS) against a number of cell lines to determine in vitro cytotoxicity of small molecules. This particular assay uses the SH-SY5Y cell line which is derived from human neuroblastoma.
NCGC Assay Protocol Summary:
The CellTiter-Glo luminescent cell viability assay (Promega) is a homogeneous method to measure the number of viable cells in culture. The end point readout of this assay is based on quantitation of intracellular ATP, an indicator of metabolic activity, using the luciferase reaction. Luciferase catalyzes the oxidation of beetle Luciferin to oxyluciferin and light in the presence of ATP. The luminescent signal is proportional to amount of ATP present.
Using the CellTiter-Glo luminescent cell viability assay, the amount of cellular ATP was measured in the SH-SY5Y cell line with complete culture medium following compound treatment for 40 hours. The assay was performed in opaque white Kalypsys 1536-well plates. In the screen, tamoxifen and doxorubicin were used as positive controls. Library compounds were measured for their ability to cause acute toxicity in the cell line, as reflected by a decrease in intracellular ATP levels, in a concentration-dependent manner. […] AC50 values were determined from concentration-response data modeled with the standard Hill equation.
qHTS protocol for CellTiter Glo SH-SY5Y cellular assay
[Step] [Parameter] [Value] [Description]
1. Reagent; 5 uL; 1500 SH-SY5Y cells/well
2. Time; 5 hr; 37 °C incubation
4. Controls; 23 nL; Tamoxifen 0.34 uM to 100 uM & Doxorubicin 0.02 nM to 100 uM
5. Time; 40 hr; 37 °C incubation
6. Reagent; 5 uL; CellTiter Glo reagent
7. Time; 20 min; Room Temperature
8. Detection; Luminescence; Viewlux plate reader
Keywords: cell viability, cytotoxicity, SH-SY5Y cell line, luminescence, NTPHTS, NTPHTS_NCGC, NIEHS, EPA, DSSTox, MLSMR, MLSCN, NIH Roadmap, qHTS, NCGC
Potency is the fitted concentration of half-maximal effect.

Question: With `Oc1ccc(/C=C/c2cc(O)cc(O)c2)cc1` as the compound, how does the “viability change, negative = cytotoxic” value read?
Answer: -26.8% (inactive)

Question: Which “viability change, negative = cytotoxic” value does the source give for `Cc1ncc[nH]1` here?
Answer: -7.56% (inactive)

Question: With `OC[C@H]1O[C@@H]2O[C@H]3[C@H](O)[C@@H](O)[C@@H](O[C@H]4[C@H](O)[C@@H](O)[C@@H](O[C@H]5[C@H](O)[C@@H](O)[C@@H](O[C@H]6[C@H](O)[C@@H](O)[C@@H](O[C@H]7[C@H](O)[C@@H](O)[C@@H](O[C@H]1[C@H](O)[C@H]2O)O[C@@H]7CO)O[C@@H]6CO)O[C@@H]5CO)O[C@@H]4CO)O[C@@H]3CO` as the compound, how does the “viability change, negative = cytotoxic” value read?
Answer: -5.4% (inactive)

Question: For `CCCCC`, which “viability change, negative = cytotoxic” value is on record?
Answer: 19.4% (inactive)

Question: Which “viability change, negative = cytotoxic” value does the source give for `CO/N=C(/C(=O)N[C@@H]1C(=O)N2C(C(=O)O)=C(COC(N)=O)CS[C@H]12)c1ccco1` here?
Answer: -14.8% (inactive)

Question: Which “viability change, negative = cytotoxic” value does the source give for `C[C@H](CCC(=O)O)[C@H]1CC[C@H]2[C@@H]3[C@H](O)C[C@@H]4C[C@H](O)CC[C@]4(C)[C@H]3C[C@H](O)[C@]12C` here?
Answer: -15.5% (inactive)

Question: With `O=c1n(CC2CO2)c(=O)n(CC2CO2)c(=O)n1CC1CO1` (stereo not drawn) as the compound, how does the Potency read?
Answer: 631 nM (active)

Question: Which “viability change, negative = cytotoxic” value does the source give for `CC1=CC(=O)NS(=O)(=O)O1` here?
Answer: -5.55% (inactive)

Question: For `CC1=CCC2CC1C2(C)C` (stereo not drawn), which “viability change, negative = cytotoxic” value is on record?
Answer: 9.3% (inactive)

Question: Which “viability change, negative = cytotoxic” value does the source give for `O=P(O)(O)O` here?
Answer: -10.6% (inactive)

Question: Which “viability change, negative = cytotoxic” value does the source give for `CCOC(C)OCC` here?
Answer: -7.53% (inactive)

Question: Which Potency does the source give for `OCC(O)CO` here?
Answer: inactive

Question: With `C=C1C(CCl)(CCl)C2(Cl)C(Cl)C(Cl)C1(Cl)C2(Cl)Cl` (stereo not drawn) as the compound, how does the Potency read?
Answer: 31600 nM (active)

Question: For `ClC(Cl)Cl`, which “viability change, negative = cytotoxic” value is on record?
Answer: -0.454% (inactive)

Question: Which Potency does the source give for `CCCCO` here?
Answer: inactive

Question: Which “viability change, negative = cytotoxic” value does the source give for `CC(C)(C)CC(C)(C)c1ccc(OCCO)cc1` here?
Answer: -8.59% (inactive)

Question: Which “viability change, negative = cytotoxic” value does the source give for `OCc1ccccc1` here?
Answer: -0.241% (inactive)

Question: For `O.O.O.O.O.O.O.O=S(=O)([O-])[O-].[Co+2]`, which “viability change, negative = cytotoxic” value is on record?
Answer: -25.4% (inactive)

Question: Which “viability change, negative = cytotoxic” value does the source give for `CC(C)O` here?
Answer: -10.3% (inactive)

Question: Which “viability change, negative = cytotoxic” value does the source give for `NCCN` here?
Answer: -6.27% (inactive)

Question: With `CO` as the compound, how does the “viability change, negative = cytotoxic” value read?
Answer: -8.64% (inactive)

Question: For `C[C@H](CCC(=O)O)[C@H]1CC[C@H]2[C@@H]3CC[C@@H]4C[C@H](O)CC[C@]4(C)[C@H]3C[C@H](O)[C@]12C`, which “viability change, negative = cytotoxic” value is on record?
Answer: -8.02% (inactive)

Question: Which “viability change, negative = cytotoxic” value does the source give for `[O-][N+](=Nc1ccccc1)c1ccccc1` here?
Answer: 1.75% (inactive)

Question: With `OB(O)O` as the compound, how does the “viability change, negative = cytotoxic” value read?
Answer: -1.29% (inactive)

Question: For `Cc1ccc(S(=O)(=O)O)cc1C`, which “viability change, negative = cytotoxic” value is on record?
Answer: -2.45% (inactive)

Question: For `c1ccc2ccccc2c1`, which “viability change, negative = cytotoxic” value is on record?
Answer: -5.68% (inactive)

Question: Which “viability change, negative = cytotoxic” value does the source give for `Nc1ncnc2c1ncn2[C@H]1CC[C@@H](CO)O1` here?
Answer: 6.1% (inactive)

Question: Which “viability change, negative = cytotoxic” value does the source give for `COC(=O)c1ccccc1O` here?
Answer: -15.2% (inactive)

Question: Which “viability change, negative = cytotoxic” value does the source give for `Nc1nccs1` here?
Answer: -11.7% (inactive)

Question: With `NC(N)=O` as the compound, how does the “viability change, negative = cytotoxic” value read?
Answer: -4.64% (inactive)

Question: For `C/C=C/C=C/C(=O)O`, which “viability change, negative = cytotoxic” value is on record?
Answer: -1.88% (inactive)

Question: For `C[C@H]1O[C@@H](O[C@H]2[C@@H](O)C[C@H](O[C@H]3[C@@H](O)C[C@H](O[C@H]4CC[C@@]5(C)[C@H](CC[C@@H]6[C@@H]5C[C@@H](O)[C@]5(C)[C@@H](C7=CC(=O)OC7)CC[C@]65O)C4)O[C@@H]3C)O[C@@H]2C)C[C@H](O)[C@@H]1O`, which Potency is on record?
Answer: 12.6 nM (active)

Question: For `OCl`, which “viability change, negative = cytotoxic” value is on record?
Answer: -5.63% (inactive)
